Assay results reported in PubChem BioAssay AID602250 (The Scripps Research Institute Molecular Screening Center, 2012).
In all, about 360,000 compounds went through this assay and about 2,200 (0.61%) were called active. The sample holds actives, similar compounds and a random draw of the others, so the mix is not that of the screen.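 The calls were made as follows: active = inhibition above a per-plate cutoff, the plate's mean sample inhibition plus 3 SD (cut at about 24% in these data); inactive = the rest.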

Assay: calcium signal blockers in parental CHO-K1 cells – cell-based, Fluo-8 calcium fluorescence, full deck, 1536-well, counter-screen for M1 antagonist project, primary screen (AID 602250);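 also: 0% = DMSO plus EC80 ATP and 100% = DMSO alone without ATP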
Conditions: ATP-induced calcium, Fluo-8 fluorescence, at 3 µM, stronger effect = higher value
In the case of `O=C(NCc1ccccc1)[C@@H]1CSC2c3ccccc3C(=O)N21` (stereo not given in full), the inhibition was -4.7% (inactive).
With `CC(C)C(NC(=O)c1c(F)cccc1F)C(=O)NNC(=O)c1ccccc1` (stereo not given) the inhibition was -6.47% (inactive).
For `Cc1cccc(OCC(O)Cn2c(=N)n(CCN3CCOCC3)c3ccccc32)c1` (stereo not given), the inhibition was -12.8% (inactive).
In the case of `CCC(=O)N1Cc2cc(C(=O)NCc3cccc(F)c3)nc(-c3cccc(C4=CCCC4)c3)c2[C@H]1CCO`, the inhibition was -1.18% (inactive).
In the case of `Cc1ccc(Nc2nc(CSc3nnnn3-c3ccccc3)cc(=O)[nH]2)cc1`, the inhibition was 2% (inactive).
With `C=CCC1(CC=C)CCCN1C(=O)c1cc(COc2ccc(-n3cncn3)cc2)on1` the inhibition was 31.3% (active).
In the case of `O=C(c1ccccc1F)N(Cc1ccccc1)Cc1ccccc1`, the inhibition was -7.64% (inactive).
For `Cc1cccc2cc3c(N)c(C(=O)N4CCCc5ccccc54)sc3nc12`, the inhibition was 13.5% (inactive).
For `Cc1ccc(Cn2nnc3c(=O)[nH]c(C4CCN(S(=O)(=O)/C=C/c5ccccc5)CC4)nc32)cc1`, the inhibition was -19.1% (inactive).
For `N#CC1(Nc2ccc(-c3ccc(Cl)cc3)cc2)CCCC1`, the inhibition was -8.66% (inactive).
For `Cc1c(C)n(Cc2ccc(Cl)cc2)c2ccc(C(=O)NCCCN3CCOCC3)cc12`, the inhibition was 31.3% (active).
In the case of `O=C(c1ccc(S(=O)(=O)N2CCOCC2)cc1)N1CCN(c2ccccc2)CC1`, the inhibition was 24.7% (active).
With `Cc1ccc(NC(=O)[C@H](Cc2ccccc2)NC(=O)C2CCNCC2)cc1` the inhibition was -21.4% (inactive).
For `NS(=O)(=O)c1ccc(NC(=O)COC(=O)c2c3c(nc4ccccc24)/C(=C\c2ccc4c(c2)OCO4)CCC3)cc1`, the inhibition was 26.9% (active).
With `COc1c(O)cc2oc(-c3ccc(O)c(O)c3)cc(=O)c2c1O` the inhibition was 24.9% (active).
With `CCCCSc1[nH]c(=O)c(C(=O)OCC)cc1C#N` the inhibition was 5.2% (inactive).
For `CC(=O)c1cc(C#N)c(SCC(=O)Nc2nccs2)nc1C`, the inhibition was -13.3% (inactive).
For `Cc1ccc(C2=C/C(=C\c3cccnc3)C(=O)O2)cc1`, the inhibition was 6.03% (inactive).
In the case of `Clc1cc(NC2CCCCC2)ncn1`, the inhibition was 0.49% (inactive).
In the case of `CCNC(=O)c1cccc(NC(=O)C2CC(=O)N(CCc3ccccc3)C2)c1` (stereo not given), the inhibition was -8.93% (inactive).
In the case of `COc1ccc(NC(=O)C(NC(C)=O)C(=O)NCc2ccccc2Cl)cc1` (stereo not given), the inhibition was 1.86% (inactive).
For `CC(C)c1nc(SCC(=O)NC(=O)NC(C)(C)C)n[nH]1`, the inhibition was -2.13% (inactive).
With `O/N=C(\C[n+]1ccccc1)c1ccc(Br)cc1` the inhibition was -7.88% (inactive).
In the case of `O=C1c2ccccc2C(=O)N1CC1c2ccccc2CCN1S(=O)(=O)c1ccccc1` (stereo not given), the inhibition was -4.18% (inactive).
With `OC(CN=c1sc2ccccc2n1CC(O)COc1ccccc1)COc1ccccc1` (stereo not given) the inhibition was 62.5% (active).
With `CCn1ccnc1CN(C)C(=O)c1cc(COc2ccc(Cl)cc2OC)on1` the inhibition was -6.33% (inactive).
With `COc1cccc(N2CCN(C(=O)C3CCCN(S(=O)(=O)c4cnc[nH]4)C3)CC2)c1` (stereo not given) the inhibition was 2.59% (inactive).
In the case of `COc1cc(O)c2c(=O)c3c(O)c(O)ccc3oc2c1OC`, the inhibition was -9.49% (inactive).
In the case of `Cc1oc2c(F)c(F)c(F)c(F)c2c1S(=O)(=O)Nc1cccc(C(F)(F)F)c1`, the inhibition was 27.9% (active).
In the case of `CC1=C(C(=O)N(C)C)CC(CC(=O)NCCN2CCOCC2)C(=O)N1Cc1ccccc1` (stereo not given), the inhibition was -3.35% (inactive).
In the case of `COc1cc(S(=O)(=O)N2CCOCC2)ccc1NC(=O)COc1ccc(N(C)S(=O)(=O)c2ccc(C)cc2)cc1`, the inhibition was -12% (inactive).
In the case of `CCC1Oc2ccc(Cl)cc2N(CC(=O)O)C1=O` (stereo not given), the inhibition was -18.5% (inactive).
For `COc1ccc(Cl)cc1NC(=O)Cn1nc(-c2ccc(C)cc2)n(C)c1=S`, the inhibition was -1.73% (inactive).
For `Cc1ccc(N(CCC(=O)O)S(=O)(=O)c2cccc(C(F)(F)F)c2)cc1`, the inhibition was 3.61% (inactive).
For `CCc1ccccc1N(CC(=O)NCC1CCCO1)C(=O)CCC(=O)Nc1nccs1` (stereo not given), the inhibition was -0.55% (inactive).
For `CCCCC(=O)NNC(=S)NC(=O)C(c1ccccc1)c1ccccc1`, the inhibition was 61.1% (active).
In the case of `NC(=O)c1ccc(NC(=O)COC(=O)C(Cc2ccccc2)NC(=O)c2ccccc2)cc1` (stereo not given), the inhibition was 18.1% (inactive).
In the case of `O=C1CN(C(=O)COC(=O)c2cnc(Cl)c(Cl)c2)c2ccccc2N1`, the inhibition was -25% (inactive).
With `CC(NC(=O)CNC(=O)Cc1cccc2ccccc12)c1ccc(S(N)(=O)=O)cc1` (stereo not given) the inhibition was 4.92% (inactive).
In the case of `CCOC1CCCCC1NS(=O)(=O)c1ccc(Cl)cc1` (stereo not given), the inhibition was 38.7% (active).
In the case of `COC(=O)c1ccc(CN2CCCC(C(=O)Nc3cccc(-n4cnnn4)c3)C2)cc1` (stereo not given), the inhibition was 0.04% (inactive).
With `CCN(CC)CCN1C(=O)C2C(C(=O)Nc3ccc(Br)cc3)C3C=CC2(O3)C1C(=O)NC1CCCCC1` (stereo not given) the inhibition was -12.1% (inactive).
With `S=C(NCC1COc2ccccc2O1)Nc1ccc(Br)cc1` (stereo not given) the inhibition was 32.9% (active).
In the case of `N/C(=N\OC(=O)/C=C/c1ccccc1)c1ccc(Br)cc1`, the inhibition was 24.5% (active).
With `Cc1cccn2c(=O)c3cc(C#N)c(=O)n(CCCN4CCOCC4)c3nc12` the inhibition was 25.6% (active).
In the case of `CC1(C)CC(=O)C2=C(C1)N=C1SCCC(=O)N1C2c1ccc(C(F)(F)F)cc1` (stereo not given), the inhibition was -16.7% (inactive).
With `O[C@H]1C[C@H](c2ccc(Cl)cc2)N(Cc2cccs2)C[C@@H]1n1cc(C2CC2)nn1` the inhibition was -27.1% (inactive).
In the case of `Nc1ccc2nn(-c3ccc(Cl)cc3)nc2c1`, the inhibition was -10.4% (inactive).
With `COc1ccc(C(C[N+](=O)[O-])n2nc(C)cc2C)cc1` (stereo not given) the inhibition was -0.39% (inactive).
With `O=C1NC(=O)C2C1C(c1ccc([N+](=O)[O-])cc1)=NN2Cc1ccccc1` (stereo not given) the inhibition was -6.56% (inactive).
In the case of `CC(=O)c1cccc(S(=O)(=O)N2CCC(n3nnc4cc(F)ccc43)CC2)c1`, the inhibition was -5.37% (inactive).
For `CCOC(=O)C1(CCOC)CCN(Cc2cc3ccccc3s2)CC1`, the inhibition was -9.7% (inactive).
For `Cc1ccc(NC(=O)c2oc(=O)c3ccccc3c2-c2ccccc2)c(C)c1`, the inhibition was -9.65% (inactive).
In the case of `O=C(Cc1ccc([N+](=O)[O-])cc1)Nc1ccc(C(=O)N2CCOCC2)cc1`, the inhibition was -11.3% (inactive).
With `Cc1cc(C)c2oc(C(=O)Nc3ccc(S(=O)(=O)Nc4nccc(C)n4)cc3)cc(=O)c2c1` the inhibition was -10.7% (inactive).
For `Cc1ccc(N2C(=O)CC(Sc3ncn[nH]3)C2=O)cc1` (stereo not given), the inhibition was -12.5% (inactive).
In the case of `CC(=O)Nc1ccc(S(=O)(=O)N2CCN(S(=O)(=O)c3cccs3)CC2)cc1`, the inhibition was 6.03% (inactive).
In the case of `O=C(Nc1ccccc1)Nc1nnc(COc2ccccc2F)s1`, the inhibition was 7.01% (inactive).
For `O=C(CN1CCN(S(=O)(=O)c2ccc3ccccc3c2)CC1)NC(=O)NC1CCCCC1`, the inhibition was -2.87% (inactive).
With `CC(C)OCCCNC(=O)c1ccc(C2SCC(=O)N2Cc2ccco2)cc1` (stereo not given) the inhibition was -4.67% (inactive).
For `CC1=C(C(=O)NC2CC(C)(C)Cc3c2cnn3-c2ccc(C)cc2)OCCO1` (stereo not given), the inhibition was -1.6% (inactive).
In the case of `Cn1nccc1C(=O)NC1CCCc2c1cnn2-c1ccc(F)cc1F` (stereo not given), the inhibition was 28.7% (active).
With `O=C(CC(O)(C(F)(F)F)C(F)(F)F)Nc1ccc(Cl)c(Cl)c1` the inhibition was 42.9% (active).
For `O=C(NCC(=O)N1CCC2(CC1)NCCc1[nH]cnc12)c1ccc(Br)cc1`, the inhibition was -11.4% (inactive).
With `CCOC(=O)C1C(=O)C=C(c2ccc(OC)cc2)CC1c1ccco1` (stereo not given) the inhibition was -9.22% (inactive).
With `CCOC(=O)C1=CC[C@@H](c2ccccc2)N(S(=O)(=O)c2ccc(C)cc2)[C@H]1c1cccc(OC)c1` the inhibition was 8.14% (inactive).
For `CCCCN(C(=O)c1ccc(OC(F)(F)F)cc1)c1c(N)n(CCC)c(=O)[nH]c1=O`, the inhibition was -6.23% (inactive).
With `CN1OC[C@@H]2CN(C(=O)c3cccnc3)[C@H](c3ccc(N4CCCCC4)cc3)C[C@@H]21` the inhibition was 8.63% (inactive).
With `CCSc1ncnc2c(C#N)c3n(c12)CCCCC3` the inhibition was 40.4% (active).
For `CNS(=O)(=O)c1ccc2c(c1)[nH]c(=S)n2C`, the inhibition was 35.9% (active).
In the case of `COc1ccc(OC)c(C2C3=C(N=c4s/c(=C\c5cccc(O)c5)c(=O)n42)c2ccccc2CC3)c1` (stereo not given), the inhibition was -5.43% (inactive).
In the case of `O=C(CCc1nnc(Cc2ccc3c(c2)OCO3)o1)NCCc1ccccc1Cl`, the inhibition was -0.82% (inactive).
In the case of `CC(C)n1c(=O)[nH]c2cc(C(=O)Nc3ccccc3)ccc21`, the inhibition was 2.48% (inactive).
With `COc1ccc2cc(C(=O)NCC3CCCO3)[nH]c2c1` (stereo not given) the inhibition was -13.7% (inactive).
In the case of `CC(=O)Nc1cccc(/C(C)=N/NC(=O)c2c(-c3ccccc3Cl)noc2C)c1`, the inhibition was 10.5% (inactive).
With `Cc1cc(OC(C)C(=O)Nc2ccc(S(=O)(=O)Nc3onc(C)c3C)cc2)cc(C)c1Cl` (stereo not given) the inhibition was 8.91% (inactive).
For `COC(=O)C1=C(C(=O)OC)C2(OC1c1ccc(Br)cc1)C(=O)c1ccccc1C2=O` (stereo not given), the inhibition was -3.96% (inactive).
In the case of `Cn1c(SCC(=O)NC2CCCCC2)nnc1-c1cc2ccccc2o1`, the inhibition was -5.47% (inactive).
For `COc1ccc(C(=O)NC2CCCc3c2cnn3-c2cccc(C)c2C)c(OC)n1` (stereo not given), the inhibition was 19.6% (inactive).
In the case of `CN(C)C(CNC(=O)c1cc2ccccc2o1)c1ccccc1` (stereo not given), the inhibition was -1.56% (inactive).
In the case of `O=C(COC(=O)c1ccc(F)cc1)NCC1COc2ccccc2O1` (stereo not given), the inhibition was -5.85% (inactive).
With `CC(=O)Nc1cccc(NC(=O)c2c(-c3ccccc3)noc2C)c1` the inhibition was 26.9% (active).
For `CC(C)(C)n1nc2c(c1NC(=O)c1cc3ccccc3o1)CSC2`, the inhibition was -14.9% (inactive).
For `O=C(CN1C(=O)NC2(CCCC2)C1=O)NCC1CCCO1` (stereo not given), the inhibition was -10.5% (inactive).
With `COc1ccc(CCNc2nc3ccc(C)cc3n3cnnc23)cc1OC` the inhibition was -5.44% (inactive).
For `CN1OC(COC(=O)c2ccc(Cl)cc2)CC1c1ccccc1` (stereo not given), the inhibition was 28.7% (active).
In the case of `COc1ccccc1C(=O)Nc1cccc(C(=O)N2CCOCC2)c1`, the inhibition was -9.07% (inactive).
For `O=C(C1CC1)N1N=C2CCCCC2C1(O)C(F)(F)F` (stereo not given), the inhibition was 3.71% (inactive).
In the case of `COc1ccc(C(=O)NC2CC(C)(C)Cc3c2cnn3-c2ccccc2C)o1` (stereo not given), the inhibition was -6.41% (inactive).
For `O=C(CCS(=O)(=O)Cc1ccccc1)Nc1ccc2c(c1)OCCO2`, the inhibition was -8.23% (inactive).
